Assay results from PubChem BioAssay AID588591 (National Center for Advancing Translational Sciences (NCATS), 2011).
Screen size: about 390,000 compounds; about 4,700 (1.2%) were called active. Another 4% or so got no clear call; they are omitted. The list comes from a sample in which actives are over-represented; it also holds similar structures and randomly drawn compounds. Values without a mark were called inactive. The call rests on the fitted dose curve; in most records, active means well fitted inhibition curve with a large enough effect; inconclusive means small, poorly fitted or top-dose-only effect, or another doubt; inactive means no such curve, though single readings can be large or run the other way.

target: DNA polymerase eta (Homo sapiens) (UniProt Q9Y253); test: qHTS for Inhibitors of Polymerase Eta; details: recombinant Pol eta, fluorescent DNA replication assay; series mostly up to 114 µM; activity change, negative = inhibition: at the top concentration
Method in brief: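 Fluorescent replication assay: 50 nM final substrate added after a 15 min room-temperature compound preincubation with 10 nM enzyme. Signal taken at 0 min and again at 10 min.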
On the % scale 0 is the no-effect control and ±100 the full control effect; potency means the concentration at half of the fitted maximal effect.

Chain of DNA polymerase eta (Homo sapiens) (Q9Y253 whole entry, looked up): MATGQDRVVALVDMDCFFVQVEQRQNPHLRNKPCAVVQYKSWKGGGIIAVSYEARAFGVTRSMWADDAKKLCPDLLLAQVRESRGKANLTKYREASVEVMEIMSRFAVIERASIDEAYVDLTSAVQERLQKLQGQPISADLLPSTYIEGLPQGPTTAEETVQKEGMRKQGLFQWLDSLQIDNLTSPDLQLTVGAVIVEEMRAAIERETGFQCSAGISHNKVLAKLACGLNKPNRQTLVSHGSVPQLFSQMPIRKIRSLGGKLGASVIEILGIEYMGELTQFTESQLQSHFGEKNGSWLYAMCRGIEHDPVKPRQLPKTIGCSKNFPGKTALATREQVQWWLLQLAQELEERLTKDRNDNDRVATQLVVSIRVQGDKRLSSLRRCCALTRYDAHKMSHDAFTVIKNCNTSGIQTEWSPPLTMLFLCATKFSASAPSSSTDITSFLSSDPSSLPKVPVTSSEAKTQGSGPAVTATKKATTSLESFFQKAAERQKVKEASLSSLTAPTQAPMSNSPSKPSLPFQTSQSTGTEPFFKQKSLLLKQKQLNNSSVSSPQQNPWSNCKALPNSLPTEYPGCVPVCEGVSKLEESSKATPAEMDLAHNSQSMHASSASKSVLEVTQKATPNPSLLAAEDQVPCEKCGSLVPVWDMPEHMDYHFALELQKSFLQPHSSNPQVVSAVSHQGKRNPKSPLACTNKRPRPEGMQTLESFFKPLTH

Row | Structure (SMILES) | activity change, negative = inhibition | Potency
1 | CC1=C(C(=O)Nc2ccccc2)C(c2ccc(C)cc2)n2nc(SCc3ccccc3C)nc2N1 (stereo not given) | -12.8% | –
2 | CCCc1cc(-c2n[nH]c(=S)n2CC)c2ccccc2n1 | -3.34% | –
3 | c1ccc(CSc2nnc(-c3ccco3)c(-c3ccco3)n2)cc1 | – | 22.4 µM (active)
4 | Cc1ccc(NC(=O)CSc2nnc3[nH]c(=O)cc(C)n23)cc1Cl | 16.8% | –
5 | Cc1ccc(N2CC(c3nnc(Cc4ccccc4Cl)o3)CC2=O)cc1 (stereo not given) | -12.8% | –
6 | CC(=O)c1ccc(N2CCN(c3nc4c(S(=O)(=O)c5ccccc5)nnn4c4ccc(Cl)cc34)CC2)cc1 | -14% | –
7 | Cc1ccc2c(=O)c(C(=O)c3ccc(Cl)cc3)cn(CC(=O)NC3CCCCC3)c2n1 | -3.19% | –
8 | COc1ccccc1C(=O)OCC(=O)NCCNC(=O)COC(=O)c1ccccc1OC | 0.945% | –
9 | COc1ccc(N2CCN(c3nc(-c4ccccc4F)nc4ccccc34)CC2)cc1 | -28% | –
10 | CCOc1cccc(CC(=O)N2CCc3c([nH]c4ccccc34)C2c2ccc(F)cc2)c1OCC (stereo not given) | -20.2% | –
11 | CCOc1ccc(NC(=O)c2ccc(NC(=O)COC(=O)c3ccc(NC(=O)CC#N)cc3)cc2)cc1 | – | 1.26 µM (active)
12 | O=C(CC1CCCCC1)NCc1ccco1 | -2.88% | –
13 | CSc1ccc(CCNC(=O)c2cnn(-c3ccccc3)c2-n2cccc2)cc1 | -21.5% | –
14 | COc1cc(/C=C2/C(=O)NN(c3cccc(Cl)c3)C2=O)cc(Br)c1O | – | 89.1 µM (active)
15 | CCOC(=O)Cc1csc(SCc2cc(=O)oc3cc(O)ccc23)n1 | -16.5% | –
16 | CC(=O)c1ccc(NC(=O)c2nc(-c3ccc(C)cc3)n3c2CCCCC3)cc1 | -12.9% | –
17 | Cc1cccc(N2CCN(c3ccc(C(N)=O)cc3[N+](=O)[O-])CC2)c1C | -7.46% | –
18 | COc1cccc(N2CC(NC(=O)/C=C\c3ccccc3)CC2=O)c1 (stereo not given) | -8.81% | –
19 | COc1ccc(S(=O)(=O)NC(C)c2ccccc2)cc1C(=O)N1CCCCC1 (stereo not given) | -9.63% | –
20 | CCCCc1nn2c(=O)cc(COC(=O)c3cccc(NC(=O)COc4ccccc4)c3)nc2s1 | -13.7% | –
21 | Cc1cc(C)c2nc(SCC(=O)N(C)C3CCS(=O)(=O)C3)cc(C)c2c1 (stereo not given) | -8.11% | –
22 | CCCCOc1ccc(CNC(=O)c2ccc3c(c2)N(C)C(=O)C2CCCCN32)cc1 (stereo not given) | -10% | –

Row | Structure (SMILES) | activity change, negative = inhibition | Potency
23 | CC(C)c1ccc(Nc2nnc(SCC(=O)c3nnc(-c4ccccc4)o3)s2)cc1 | – | 15.8 µM (active)
24 | Cc1nc2nc(SCC(=O)NCc3ccco3)nn2c(C)c1Cc1ccccc1 | – | 44.7 µM (active)
25 | CCOc1ccc(NC(=O)C(=O)NCCc2csc3nc(-c4ccccc4F)nn23)cc1 | -19.2% | –
26 | CC1=NN(c2ccc(Cl)c(C(=O)O)c2)C(=O)/C1=C/c1ccc(-c2ccccc2[N+](=O)[O-])o1 | – | 20 µM (active)
27 | Nc1ccc2c(c1)C(=Cc1cccnc1)c1ccccc1-2 | -16% | –
28 | COc1cccc(Cn2c(CNS(=O)(=O)c3ccc(Cl)s3)nc3cccnc32)c1 | -21.5% | –
29 | Cc1ccc(-n2nc(C)c3c(C)cc(=O)n(CC(=O)Nc4ccc(C(C)C)cc4)c32)cc1 | -4.68% | –
30 | Cc1ccc2oc3c(c(=O)c2c1)C(c1ccc([N+](=O)[O-])cc1)N(CCCN1CCOCC1)C3=O (stereo not given) | – | inactive
31 | Cc1cc(C)n2nc(SCC(=O)NC(=O)NCc3ccco3)nc2n1 | -12.1% | –
32 | Cc1nc2ccc(S(=O)(=O)N(CC(=O)Nc3ccc(F)cc3)Cc3ccccc3)cc2s1 | -16.1% | –
33 | CC(NC(=O)COC(=O)c1ccc(Cl)cc1O)c1ccc(F)cc1 (stereo not given) | -13.8% | –
34 | CCOC(=O)c1c(S(=O)(=O)NCC(=O)Nc2ccc(Cl)c(C(F)(F)F)c2)c(C)n(C)c1C | -4.42% | –
35 | COC(=O)c1ccc(COc2ccc(/C=C/C(=O)c3ccc(OC)c(CSCC(=O)O)c3)cc2OC)cc1 | – | 20 µM (active)
36 | O=C(CC(c1cccs1)N1Cc2ccccc2C1=O)Nc1ccc(F)cc1F (stereo not given) | -6.05% | –
37 | CCc1ccccc1NC(=O)Cn1c(=O)n(CC2CCC(C(=O)NCCc3ccccc3)CC2)c(=O)c2ccccc21 (stereo not given) | -0.518% | –
38 | CCOC(=O)c1cc2c(=O)n3ccccc3nc2n(CC2CCCO2)c1=NC(=O)c1ccccc1F (stereo not given) | -16.5% | –
39 | CC1CN(C(=O)N2CCC(C(=O)NCc3cccs3)CC2)c2ccccc2O1 (stereo not given) | -18.7% | –
40 | O=C(O)C1CCN(c2ccc([N+](=O)[O-])cc2[N+](=O)[O-])CC1 | – | 25.1 µM (active)
41 | CCSC1=C(C#N)C(=O)n2c1cc1c2CCCC1 | – | 12.6 µM (active)
42 | O=C(O)/C(=C/c1c(C(=O)O)[nH]c2cc(Cl)cc(Cl)c12)c1ccccc1 | 1.06% [at 57.1 µM] | –
43 | Fc1ccccc1Oc1ncnc2c1oc1ccccc12 | -14.1% | –
44 | CCOC(=O)c1ccc(NC(=O)c2csc3c2CCCCC3)cc1 | -10.6% | –

Row | Structure (SMILES) | activity change, negative = inhibition | Potency
45 | CC(=O)c1cccc(Nc2ccc3cc(S(=O)(=O)N4CCC(C)CC4)ccc3n2)c1 | -25.7% | –
46 | O=C(O)CCc1cccnc1 | -2.96% | –
47 | CC(C)S(=O)(=O)c1oc(-c2ccc(F)cc2)nc1S(=O)(=O)c1ccc(F)cc1 | -22.2% | –
48 | COc1ccc(Cl)cc1S(=O)(=O)Nc1cccc(C(=O)O)c1 | -15.3% | –
49 | Cc1ccc(-c2nnc(Nc3cccc(Br)c3)c3ccccc23)cc1S(=O)(=O)NCC1CCCO1 (stereo not given) | -4.88% | –
50 | Cc1ccc(S(=O)(=O)N2[C@@H](c3ccccc3F)C(C(=O)O)=CC[C@H]2c2ccc(Cl)cc2)cc1 | -7.7% | –
51 | CCc1ccc(S(=O)(=O)c2nnn3c2nc(NCc2ccccc2OC)c2cc(Cl)ccc23)cc1 | -17.6% | –
52 | COc1ccc(-c2cc(=O)c3c(O)cc(O[C@@H]4O[C@H](CO[C@@H]5O[C@@H](C)[C@H](O)[C@@H](O)[C@H]5O)[C@@H](O)[C@H](O)[C@H]4O)cc3o2)cc1O | – | 79.4 µM (active)
53 | Cc1cc(F)ccc1NC1(c2ccccc2)C(=O)c2ccccc2C1=O | -18.4% | –
54 | Cc1c(C(=O)N2CCCC2)oc2c1-c1nn(CC(=O)NCc3ccc(OC(C)C)cc3)cc1CC2 | -18.6% | –
55 | Cc1cc(C)cc(NS(=O)(=O)c2ccc3[nH]cc(C(=O)N4CCCCC4)c(=O)c3c2)c1 | -10.1% | –
56 | O=C1C(Cl)=C(Oc2ccccc2)C(=O)c2ccccc21 | – | 7.94 µM (active)
57 | Cn1c(=O)c2c(-c3ccccc3Br)n(Cc3ccccc3)cc2n(C)c1=O | -13.1% | –
58 | CCOC(=O)C1CCN(C(c2ccc(F)cc2)c2sc3nc(-c4ccco4)nn3c2O)CC1 (stereo not given) | -3.38% | –
59 | Cc1ccc(Cn2c(C)nc3c(c2=O)c2nc4ccccc4nc2n3Cc2ccco2)cc1 | – | 22.4 µM (active)
60 | CC(C)(C)C(=O)OCc1nc(-c2ccc(O)c(O)c2)cs1 | – | 14.1 µM (active)
61 | O=C(O)c1c(CNCc2cccc(F)c2)c2ccccc2n1Cc1ccccc1 | -0.34% | –
62 | O=C(Nc1ccc(F)cc1)c1cccnc1N1CCOCC1 | 5.47% | –
63 | Cc1ccccc1NC(=O)c1cc2c([nH]c1=O)CC(C)(C)CC2=O | -4.53% | –
64 | O=C(c1cnn(-c2ccc(F)cc2)c1-n1cccc1)N1CCN(c2ccc(F)cc2)CC1 | -8.06% | –
65 | COc1cccc2c1cc1c(=O)n(CC(=O)N3CCN(c4ccccc4)CC3)nc(C)n12 | -4.61% | –
